Assay results: PubChem BioAssay
Results filed as inconclusive are left out. Values without a mark were called inactive. Calls of active or inactive are those of the source. Cut-off read from the data, not from the text of the source: active = fluorescence slope change above about 50%; inconclusive = mostly about 31% to 49%; inactive = weaker than that.

Molecular target: ATP-dependent translocase ABCB1 (Homo sapiens) (UniProt P08183)
Test: P-glycoprotein substrate transport blockade – cell-based (AID 377)
Conditions: MDR1-expressing cells, fluorescent substrate accumulation slope; stronger effect = higher value; concentration not given here

Sequence of ATP-dependent translocase ABCB1 (Homo sapiens) (P08183 whole entry, looked up): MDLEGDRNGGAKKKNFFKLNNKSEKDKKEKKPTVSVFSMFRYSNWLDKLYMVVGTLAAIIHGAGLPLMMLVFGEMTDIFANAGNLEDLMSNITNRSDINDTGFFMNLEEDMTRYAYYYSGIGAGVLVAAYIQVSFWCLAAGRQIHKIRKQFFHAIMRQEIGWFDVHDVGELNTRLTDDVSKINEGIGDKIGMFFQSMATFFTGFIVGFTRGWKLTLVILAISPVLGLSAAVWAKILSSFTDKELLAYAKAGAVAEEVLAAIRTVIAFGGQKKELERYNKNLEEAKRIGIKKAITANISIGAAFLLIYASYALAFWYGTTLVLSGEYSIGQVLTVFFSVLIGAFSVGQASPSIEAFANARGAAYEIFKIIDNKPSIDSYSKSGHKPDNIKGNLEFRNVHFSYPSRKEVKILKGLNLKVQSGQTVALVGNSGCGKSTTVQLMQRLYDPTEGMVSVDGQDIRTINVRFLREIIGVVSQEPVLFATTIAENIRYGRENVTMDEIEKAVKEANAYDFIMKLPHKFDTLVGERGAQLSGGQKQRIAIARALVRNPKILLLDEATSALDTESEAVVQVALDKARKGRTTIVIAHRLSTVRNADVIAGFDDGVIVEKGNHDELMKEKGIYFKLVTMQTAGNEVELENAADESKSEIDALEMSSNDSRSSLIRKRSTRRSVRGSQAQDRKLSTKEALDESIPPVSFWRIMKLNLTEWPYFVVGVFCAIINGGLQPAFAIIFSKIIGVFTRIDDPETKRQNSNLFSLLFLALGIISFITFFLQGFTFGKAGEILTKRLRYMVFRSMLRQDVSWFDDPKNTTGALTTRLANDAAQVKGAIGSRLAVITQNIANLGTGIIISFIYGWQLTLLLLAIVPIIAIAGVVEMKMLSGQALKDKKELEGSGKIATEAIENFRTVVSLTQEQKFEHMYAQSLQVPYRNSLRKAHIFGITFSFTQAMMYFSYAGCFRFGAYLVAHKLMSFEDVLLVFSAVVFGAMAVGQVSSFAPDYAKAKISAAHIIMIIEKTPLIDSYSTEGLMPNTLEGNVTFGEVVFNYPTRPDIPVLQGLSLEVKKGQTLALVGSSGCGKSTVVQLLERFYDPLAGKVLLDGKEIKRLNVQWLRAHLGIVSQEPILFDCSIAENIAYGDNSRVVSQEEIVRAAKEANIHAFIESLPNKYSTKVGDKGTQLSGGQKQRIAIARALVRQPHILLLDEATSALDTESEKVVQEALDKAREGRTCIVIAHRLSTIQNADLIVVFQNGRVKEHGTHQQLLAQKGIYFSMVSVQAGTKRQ

Compound | fluorescence slope change
CN1CCN(C2=Nc3ccccc3Oc3ccc(Cl)cc32)CC1 | 163% (active)
CO[C@@]1(NC(=O)CSCC#N)C(=O)N2C(C(=O)O)=C(CSc3nnnn3C)CS[C@@H]21 | 20.3%
CN1CCC(=C2c3ccccc3C=Cc3ccccc32)CC1 | 178% (active)
COc1cc2nc(N3CCN(C(=O)C4COc5ccccc5O4)CC3)nc(N)c2cc1OC (stereo not drawn) | 75.1% (active)
CC(C)NCC(O)COc1ccc(CCOCC2CC2)cc1 (stereo not drawn) | 1%
Cc1scc2c1N(C(=O)CN1CCN(C)CC1)c1ccccc1NC2=O | 65.1% (active)
COc1cc(C(=O)OCCCN2CCCN(CCCOC(=O)c3cc(OC)c(OC)c(OC)c3)CC2)cc(OC)c1OC | 100% (active)
C=CC(N)CCC(=O)O (stereo not drawn) | 52.2% (active)
COC(=O)[C@@H]1[C@H]2C[C@H]3c4[nH]c5ccccc5c4CCN3C[C@@H]2CC[C@@H]1O | 52.6% (active)
O=C(c1ccc(F)cc1)C1CCN(CCn2c(=O)[nH]c3ccccc3c2=O)CC1 | -1%
CC(=O)OC(C)C[N+](C)(C)C (stereo not drawn) | -0.2%
CCOC(=O)C1=C[C@]2(CC)CCCN3CCc4c(n1c1ccccc41)[C@@H]32 | 107% (active)
NC(N)=NC(=O)Cc1c(Cl)cccc1Cl | 82% (active)
CN1C(C)(C)CCCC1(C)C | 17%
NC(N)=N/N=C/c1c(Cl)cccc1Cl | 70.4% (active)
C[C@]12C=CC(=O)C=C1CC[C@H]1[C@@H]3C[C@@H](O)[C@](O)(C(=O)CO)[C@@]3(C)C[C@H](O)[C@@]12F | 27%
CCOC(=O)C1=C(C)NC(C)=C(C(=O)OC)C1c1cccc(Cl)c1Cl (stereo not drawn) | 28.6%
COC(=O)Nc1nc2ccc(C(=O)c3cccs3)cc2[nH]1 | 103% (active)
